# BioA inh: blocks M. tuberculosis BioA enzyme activity | 0.096% of 360,000 active | inhibition, % at 9.99 µM | purified M. tuberculosis BioA enzyme, plate reader | AID 602481; in the data active = inhibition above about 40%
# FadD28 FP inh: M. tuberculosis FadD28 bisubstrate binding inhibition; AID 588549; FadD28 bisubstrate probe binding, fluorescence polarization; inhibition, % at 12.5 µM; 0.22% of 360,000 active; in the data active = inhibition above about 8.5%, passing the limit was not always enough
# FBA Mtb inh: Mtb fructose-bisphosphate aldolase inhibition. purified M. tuberculosis FBA, fluorescence read-out. inhibition, % at 1 µM. 2.3% of 360,000 active; in the data active = inhibition above about 27%
# Target sequence (P9WQA3 whole entry, looked up): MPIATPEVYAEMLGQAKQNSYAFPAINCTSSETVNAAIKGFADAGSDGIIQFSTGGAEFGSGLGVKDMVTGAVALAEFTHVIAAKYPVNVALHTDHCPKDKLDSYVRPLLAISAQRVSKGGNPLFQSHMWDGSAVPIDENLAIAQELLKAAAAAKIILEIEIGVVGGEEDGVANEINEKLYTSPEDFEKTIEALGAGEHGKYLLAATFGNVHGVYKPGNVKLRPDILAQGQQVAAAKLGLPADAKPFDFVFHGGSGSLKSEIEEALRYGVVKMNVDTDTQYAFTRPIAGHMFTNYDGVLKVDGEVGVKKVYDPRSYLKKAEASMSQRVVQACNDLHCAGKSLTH
# Rv3671c inh: inhibits the M. tuberculosis serine protease Rv3671c; inhibition, % at 5.96 µM; 0.048% of 320,000 active; AID 2606; in the data active = inhibition above about 38%;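 note: extracellular domain of Rv3671c used as enzyme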
# GDH-TPI inh: GDH-TPI coupled enzyme inhibition counter-screen; inhibition, % at 4.8 µM; 1.2% of 360,000 active; GDH-TPI coupled enzyme counterscreen, NADH absorbance; AID 588335; in the data active = inhibition above about 30%
# A number is an active result; - = inactive; . = no result shown; + = active, no number. Rows were chosen to be rich in hits. Some 3% of all compounds tested hit in one or more screens of this group.
SMILES,BioA inh,FadD28 FP inh,FBA Mtb inh,Rv3671c inh,GDH-TPI inh
Cc1cccc(NC(=O)Cn2c(=O)n3nc(CCn4nc(C)cc4C)nc3c3ccccc32)c1,-,9.0,-,-,-
NS(=O)(=O)c1cc(C(=O)N=Nc2c(O)[nH]c3ccccc23)ccc1Cl,-,-,-,-,34
N#C/C(=C/c1ccco1)C(N)=S,.,15,-,-,-
COc1ccc(S(=O)(=O)N(C)C[C@@H]2OCCCC[C@H](C)Oc3ccc(NC(=O)NC(C)C)cc3C(=O)N([C@H](C)CO)C[C@@H]2C)cc1,-,.,.,.,.
COc1ccc(/C=C(\NC(=O)/C=C/c2ccco2)C(=O)NCCc2nc3ccccc3[nH]2)cc1,.,-,-,-,37
CC(C)(O)C(=O)N=Nc1c(O)[nH]c2ccccc12,.,-,-,-,-
CC(Sc1nnc(CNc2cccc3ccccc23)n1-c1ccccc1)C(=O)N/N=C/c1ccco1 (stereo unspecified),-,25.1,-,-,-
CCc1ccc2[nH]cc(S(=O)(=O)c3ccc(C)c(C)c3)c(=O)c2c1,-,-,-,-,-
CCOc1ccc(/C=N/NC(=O)C(=O)NCc2ccco2)cc1,.,-,-,-,33
Cc1ccc(S(=O)(=O)N[C@@H]2C=C[C@@H](CC(=O)NCc3ccc(Cl)c(Cl)c3)O[C@H]2CO)cc1,-,.,.,.,.
CC[n+]1c(/C=C(\C)Nc2ccccc2)sc2ccccc21,.,-,-,-,31
Cn1c2ccccc2c(=O)c2ccc(C#CC3(O)CCCCC3)cc21,-,-,171,-,-
C[C@H](CO)N1C[C@H](C)[C@H](CN(C)S(=O)(=O)c2ccc(Cl)cc2)Oc2ccc(NS(C)(=O)=O)cc2C1=O,-,.,.,.,.
Cc1ccc(NC(=O)c2cc([N+](=O)[O-])ccc2N2CCOCC2)cc1S(=O)(=O)N(C)C,-,-,-,-,42
Nc1nn2cc(-c3ccc(Br)cc3)nc2c2ccccc12,-,-,146,-,-
CCN(/N=C/c1cccs1)c1cc(=O)n(C)c(=O)[nH]1,-,-,-,-,43
COc1ccc(-c2c(C(F)(F)F)oc3c(CN4CCN(C)CC4)c(O)ccc3c2=O)cc1,.,-,-,-,-
CSc1nc2nccc(-c3ccc(Cl)cc3)n2n1,-,-,-,-,-
O=C(COC(=O)c1cc2ccccc2oc1=O)Nc1cccc(Br)c1,-,-,-,-,-
CC(C)CN(CC(C)C)c1nc(N)c(C#N)c(CC#N)c1C#N,-,-,-,-,-
CCc1cc(=O)oc2cc(OCC(=O)N3CCC(C(N)=O)CC3)ccc12,-,-,-,-,-
O=C(COC(=O)/C=C/c1ccc(F)cc1)NC1CCCC1,-,-,-,.,-
CC(C)(C)c1ccc(NC(=O)Nc2ccc(OCC(=O)N3CCOCC3)cc2)cc1,.,24.6,-,-,-
CC(C)NC(=O)Nc1ccc2c(c1)C(=O)N([C@H](C)CO)C[C@H](C)[C@H](CN(C)S(=O)(=O)c1cn(C)cn1)OCCCC[C@H](C)O2,-,.,.,.,.
C=CCNC(=O)/C(C#N)=C/c1c(N2CC(C)OC(C)C2)nc2ccccn2c1=O (stereo unspecified),.,-,126,-,-
SMILES,BioA inh,FadD28 FP inh,FBA Mtb inh,Rv3671c inh,GDH-TPI inh
COc1ccc(-n2nc3cc(C)c(NC(=S)NC(=O)c4ccccc4C)cc3n2)cc1,-,-,-,-,-
Cc1ccc(/C=N/NC(=O)c2cc(C)oc2C)o1,-,-,-,-,-
O=C1/C(=C\c2cc([N+](=O)[O-])ccc2O)SC(=S)N1Cc1ccc(Cl)cc1,-,8.6,-,-,-
CN(/N=C/c1cc(Cl)cc(Cl)c1O)c1c(Cl)cccc1[N+](=O)[O-],-,-,-,-,37
O=C(Cc1ccncc1)NCC[C@@H]1CC[C@H](NC(=O)Nc2ccc(F)cc2)[C@H](CO)O1,-,.,.,.,.
CCNC(=S)NNC(=O)c1cc(-c2ccc(OCC)cc2)nc2ccccc12,.,-,-,-,37
C#CCn1c(O)c(N=NC(=O)C(O)c2ccccc2)c2ccccc21 (stereo unspecified),-,-,-,-,31.2
CN1C(=O)C2(N=c3ccccc3=N2)c2ccccc21,.,-,30.1,-,-
Cc1cccc(Nc2nc(N)c([N+](=O)[O-])c(N3CCN(C)CC3)n2)c1,-,-,-,-,33
CCCN1C[C@@H](C)[C@@H](OC)CN(C)C(=O)c2cc(NC(=O)C3CC3)ccc2OC[C@H]1C,-,.,.,.,.
CCOc1ccc2nc3cc(N=Nc4ccc(N)nc4N)ccc3c(N)c2c1,.,25,-,.,-
O=S(=O)(c1cccc(-c2cn3cc(Cl)ccc3n2)c1)N1CCOCC1,-,-,-,-,-
CNC(=O)C[C@@H]1CC[C@H]2[C@@H](COc3ccc(NC(=O)Nc4ccccc4)cc3C(=O)N2C)O1,-,.,.,.,.
O=C(/C=C\Nc1ccc(S(=O)(=O)Nc2ncccn2)cc1)c1cccc2ccccc12,.,-,-,-,55
CCC12CCCN3CCC4(C(=C(C(=O)OC)C1)Nc1ccccc14)C32 (stereo unspecified),.,-,-,.,32.8
C[C@H]1CN([C@@H](C)CO)C(=O)Cc2cc(NC(=O)CCN3CCOCC3)ccc2O[C@H]1CN(C)CC1CCCCC1,-,.,.,.,.
Cc1ccc(C(=O)N/C(=C\c2ccc(-c3cccc([N+](=O)[O-])c3)o2)C(=O)NCCCN(C)C)cc1,-,-,-,-,59
CCOc1cccc2sc(=NC(=O)c3ccco3)n(CC(=O)OC)c12,.,-,-,-,81
CCOC(=O)CSc1nc2c(c(=O)n1-c1ccc(OCC)cc1)SCC2,-,-,-,-,-
COc1cccc(N=c2oc3cc(O)ccc3cc2C(=O)NCC2CCCO2)c1 (stereo unspecified),-,-,+,-,-
N=c1c(C(=O)NCCc2ccccc2)cc2c(=O)n3ccccc3nc2n1CC1CCCO1 (stereo unspecified),-,-,+,-,-
COc1ccc(S(=O)(=O)N[C@H]2C=C[C@@H](CC(=O)NCCc3ccncc3)O[C@@H]2CO)cc1,-,.,.,.,.
CC1=CS/C(=C(/C#N)C(=O)N2CCCCC2)N1c1ccccc1,-,-,-,-,45
C[C@H](CO)N1C[C@H](C)[C@H](CN(C)Cc2ccncc2)OCCCC[C@H](C)Oc2ccc(NS(=O)(=O)c3cn(C)cn3)cc2C1=O,-,.,.,.,.
COCC(=O)Nc1ccc2c(c1)C(=O)N(C)C[C@@H](OC)[C@H](C)CN(Cc1cncnc1)[C@@H](C)CO2,-,.,.,.,.
SMILES,BioA inh,FadD28 FP inh,FBA Mtb inh,Rv3671c inh,GDH-TPI inh
CCNC(=O)C[C@H]1CC[C@H]2[C@H](COc3ccc(NC(=O)c4ccccc4)cc3C(=O)N2C)O1,-,.,.,.,.
O=C(C[C@@H]1C[C@H]2c3cc(NC(=O)Cc4ccncc4)ccc3O[C@H]2[C@H](CO)O1)NCc1ccc2c(c1)OCO2,-,.,.,.,.
C/C=C/c1cnc2c(c1)C(=O)N([C@@H](C)CO)C[C@H](C)[C@@H](CN(C)S(=O)(=O)c1cn(C)cn1)O2,-,.,.,.,.
C=CCn1c(NC(=O)c2ccco2)nc2ccccc21,-,-,-,-,35
CO[C@H]1CN(C)C(=O)c2ccc(NS(=O)(=O)c3ccccc3)cc2OC[C@H](C)N(Cc2nccs2)C[C@H]1C,-,.,.,.,.
O=C1N=C(N2CCCCC2)S/C1=C\c1ccncc1,.,-,-,-,-
COc1ccccc1N=c1oc2cc(O)ccc2cc1C(N)=O,-,-,+,-,-
Cc1noc(C)c1NC(=O)Nc1ccc2c(c1)C(=O)N([C@H](C)CO)C[C@H](C)[C@H](CN(C)C(=O)Nc1cccc3ccccc13)OCCCC[C@H](C)O2,-,.,.,.,.
COc1ccc(-c2c(-c3cc(OC)cc(OC)c3)n(C)c3ccc(-c4ccc(OC)cc4F)cc23)cc1,-,-,-,-,-
COc1ccc(C2=CC3=C(Br)C(=O)C(C)(OC(=O)c4ccco4)C(=O)C3=CO2)cc1 (stereo unspecified),-,10,-,-,-
